From PubChem BioAssay AID1508600 (Functional Genomics Laboratory (NCATS/FGL), 2020)
Screen size: about 53,000 sequences; about 3,700 (7%) were called active. The entries come from a sample that favours actives as a whole. A number with no mark means an inactive call.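 The calls were made as follows: active = gene knockdowns whose robust z-score for IL-1 alpha signal is at least 2 or at most -2, so actives lie on both sides; inactive = the rest.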

Experiment: Components of the Cytosolic LPS Sensing Pathway: Gene Identification via Genome-wide siRNA Screen;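 also: robust z of the log signal after scaling to non-targeting control siRNA wells of the plate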
Settings: RAW264.7 macrophages, IL-1a HTRF, actives lie on both sides, screened at 100 nM (by protocol), cells primed 5 h with Pam3CSK4 first
In short: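 Three distinct siRNAs per gene were tested singly at 100 nM in RAW264.7 macrophages. Following Pam3CSK4 priming and 24 hour LipidA transfection, IL-1a secretion was read by HTRF.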

Sequence | z-score
CCUAGUCCCUCUGUCUCUUTT against Kctd13 | -1.79
CGACUGGAAUCUAAUAACUTT against Fgf2 | 0.987
GGCUCUCUGUCUGGAAAAGTT against Vcan | -1.25
GGCUAAUGGACAAAAAAUUTT against Pacrgl | 0.28
GCUGAAAGGAAUGUGCUCATT against Hspa8 | -1.57
GGAUCAGACUGUACGAGAGTT against Crygd | -1.11
GGACCAAAUCCUCUGAUUCTT against Bud13 | 2.74 (active)
GGUUCAGAAGUUUGGGAGATT against Mrpl48 | 0.615
GCAAGUCCAUUCUUUUUCATT against Tmprss11g | -0.643
CCAUCAGGUUUAAGUCGUATT against Vps36 | -0.698
GCUAUGUGGGUUGUGCUAUTT against Olfr1361 | 0.734
GGAAAUGAACUCAUAGCCATT against Olfr121 | 0.0495
GCGAAUCUUGCUUCUGACCTT against H4c8 | -2.13 (active)
GGAAUAAUCAAGCUAGGGATT against Satb2 | -2.2 (active)
GGACAGGAAGAAAAGAAACTT against Vmn2r-ps11 | -1.19
GCAUGGACAGUUAUGUAUATT against Slc5a6 | -0.207
GCUUUUGACGAGCAAGCAGTT against Eme1 | 1.47
GGCAUGUCCAAGGAAUACUTT against Snrpg | -1.4
GGCAGAGUGCUGACUUCAUTT against Coq8a | 3.86 (active)
GGCUUGAAGAUGUCUAUGATT against Aptx | -2.19 (active)
GGAAAGCACUUUUAUUCCUTT against Sgip1 | -0.901
CCGUGUGACAUUUGAGUAUTT against Crhbp | 1.42

Sequence | z-score
GGAAAACAACACGAUGAAATT against Tex13b | -1.72
GUAAUUCACAGCCUCUCCGTT against Pitx3 | 1.03
GGCUCAAAACCACACCACUTT against Olfr477 | -2.75 (active)
GGCAUUGAAUUACUUACAUTT against Slk | 2.46 (active)
GCAUUUUAGACUCAGAAUCTT against Car3 | -0.047
GGACCUCACAGAUUAUGGGTT against Ebi3 | 0.693
GCAUUUCGACGCGGCUUUUTT against Snapc1 | 0.617
GGUCUUCAAGAACUGUAGCTT against Bcl11b | 1.09
GGAACUAAAUCUUCCAUCCTT against Chit1 | -1.02
GGCAUGUUUCUUGACUUAATT against Coil | 0.122
CCAAAGUUUUAUCAGUUUGTT against Gpr87 | 0.653
CCGAGCAAAAUCUCAAAUUTT against Mdh1 | 1.89
CCGCCAGACCUUCAUUACCTT against Chia1 | -0.515
GGGUUCAAGAUAUCAAGUATT against 4933434E20Rik | 1.23
GCUGCGUCCUAUGAGUUUATT against Drg2 | 1.72
GGCUCCAAGGGAUUUGGUUTT against Rbfox1 | 2.77 (active)
GGACAUAUAUAGCAAGGAGTT against Polrmt | 1.07
GCCAUUAUGACAGAACGCATT against Adra1d | -0.606
CCAAUAACUUCGCUUAUAUTT against Ms4a2 | -0.389
GGUGGAGACAGAAAUCCAATT against Amot | 0.23
GGAAGAUUUCACAUCUCAGTT against Pdia5 | -0.528
GGAUGUGACGCACACAUGUTT against Cdip1 | 1.11

Sequence | z-score
CCACAAGUUCACUAAGGAGTT against Six3 | 0.193
GGUGGAACAGUGGAAUUCGTT against Grhpr | 2.41 (active)
CCCGCAACAAUAAACCUGATT against Yif1b | -1.36
CCUCAUGUUAAUCUGGAGATT against Gabre | 0.0167
GGCCUAUCAGAUAAAGAAGTT against Vps37b | -1.04
GGACCAGCUAAAUAUUAGUTT against Rgs2 | -0.315
CCAUAUGAUAAGCAUAAGCTT against Zfp449 | 0.149
GCAAUAGCAGCAACUCUUATT against Dbpht1 | -0.369
GCAGUUGACAUUUACUCUCTT against Nol10 | 2.36 (active)
CCUGUACCCGAACAUACCATT against Fabp12 | -1.06
GGAAGAAAUGUCAUCACAATT against Heph | 0.193
GGUGAUAUCUUUCCAUCUUTT against Wiz | -0.176
GGGAUGCUUUUGGCCCAAATT against Rita1 | 0.901
GGUUCAGAUCCACAGCCAGTT against Asic2 | -2.12 (active)
GCUUCCUUAUUGACAAUGGTT against Rbm19 | 0.596
GGUUCGUCAUACCUCCUCATT against C77080 | -0.00884
CCCUGCUCUCACUUGUUUATT against Olfr643 | -0.446
GGAAGCUGAUGGCUAUGACTT against Arc | -0.943
GGAGUAUUACGUCUGAUAUTT against Nrxn1 | 2.39 (active)
CCGUUUUCGCUUUGAGAAATT against Smarcad1 | 4.47 (active)
GGAGGGUGAUCUCAUUGAATT against Prkd1 | 0.479
GGACAGAGAUCAAUAUUAATT against Rxfp3 | -0.0718

Sequence | z-score
GGAGAAAAAGAGAAGUAUUTT against Skint9 | -0.874
GGACCAUAAAGUGUUACUATT against Tnrc6b | 0.526
GCUUUGAUUUAUGAGGUCATT against Ttc30a1 | 0.251
GGCCAGAACUACGAAGCCATT against Capn12 | 0.981
GAUUGUGCCUUAUCUCUAATT against Vmn1r203 | 1.28
CCCACACAAUUCUCAUGGGTT against Olfr366 | 0.661
GCGGGACUUUAUCUCAUCCTT against Mfsd4b1 | -0.815
GCAGCAUCGCUAUGUCCUGTT against Ccl26 | 0.182
CCUGAUCCUCAGUUUGGUGTT against Prl | 0.129
GGCAGAUUGUGAAAAAACUTT against Slc9a6 | -0.503
GGAGUUAAAACCAUCGUGATT against D16Ertd472e | 0.725
GGUGCUGGUUUUUAAGAAATT against Hsbp1 | 1.84
GGGAGUUAAACUUCUCUGCTT against Tlr13 | -0.0637
CCACUGUGCAAGAAGCACGTT against Ldb3 | -0.129
GCUACAGCUUCAAUUAAAUTT against Birc6 | 0.135
GGUCAAUGCUGUUUUUGUUTT against Mxi1 | 2.41 (active)
GCAUAUAACCGAGUUGAUUTT against Cdcp1 | 0.183
GCACUGGACCAAAGAACGGTT against Cercam | 1.14
GGAGCUUCUAGACUGUACCTT against Lrmp | 2.03 (active)
GGCCAGAAUAUCAUCGUCATT against Rbks | -0.163
GGUUAAAGUCCUUCAGUAUTT against Tubb3 | 2.83 (active)
GCAGCUUCAAGAGAGCCAUTT against Rhbdl1 | -0.604

Sequence | z-score
GGAAAAUGUUUUACCAAUGTT against Rspry1 | -0.102
CGGCUCAUCCGAUAUAUCCTT against Hcn2 | -1.39
CCCAAUAUGUUAGACCCUGTT against Slc16a8 | 0.448
GGAUCUGUCUACUUUUCCUTT against Hikeshi | 0.777
GGUAUCUACACCAAACUUATT against Klk1b5 | 0.685
GGUGCAGAGAAGAACAAGATT against Inpp1 | -0.993
CCGAACAGAGGAAGAAGGCTT against Olfr816 | 0.281
GGUCUUUCCGGCAGUUCUUTT against Rxrg | -2.27 (active)
CCGUAUUGUCACUUGUGGGTT against Arpc1a | 0.479
GCUGGAUCCAUCUAAUUGCTT against Klhl12 | 0.0684
CCUGGACAUAACCAAUGUATT against Glrp1 | 1.5
GGCUGUAAUGAGGACUGAUTT against Ss18l2 | 3.25 (active)
GCUGAAAGAAUUCGUGGACTT against Phf2 | 1.69
CCAAAUAACCUGCUACGAGTT against Ffar2 | 0.905
GGAUAACAGAUGGUUAAUATT against Pramel48 | 0.202
CCAAUUUGACCCAUACUAUTT against Crtc2 | 1.61
GCGUAGGUUACGUUCAAGGTT against Ermard | 2.74 (active)
GCAAGAGACCAUGAGAAAUTT against Ccdc18 | -0.149
GCUUAUCAUCUCCAGACAGTT against Svop | -0.144
